Results reported in paper PMC5540273 (PLoS ONE, 2017).
Where “and” joins values, the source holds several entries; their conditions need not be identical. Equal entries are not always repeated. Where two headings read alike, the source gives them in different places.

Assays:
VPS34 = system: T1, VPS34; settings: concentration: 1 μM, replicates: in singlicate, n = 1
T1 construct: gene PIK3C3

VRK2 = settings: concentration: 1 μM, replicates: in singlicate, n = 1
WEE1 = settings: concentration: 1 μM, replicates: in singlicate, n = 1
WEE2 = settings: concentration: 1 μM, replicates: in singlicate; n = 1
WNK1 = settings: concentration: 1 μM, replicates: in singlicate, n = 1
WNK2 = settings: concentration: 1 μM, replicates: in singlicate, n = 1
WNK3 = settings: concentration: 1 μM, replicates: in singlicate, n = 1
WNK4 = settings: concentration: 1 μM, replicates: in singlicate, n = 1
YANK1 = system: T2, YANK1; settings: concentration: 1 μM, replicates: in singlicate, n = 1
T2 construct: gene STK32A

YANK2 = system: T3, YANK2; settings: concentration: 1 μM, replicates: in singlicate, n = 1
T3 construct: gene STK32B
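Note: KINOMEscan kinase panel screen.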

SMILES	%Inh (VPS34)	%Inh (VRK2)	%Inh (WEE1)	%Inh (WEE2)	%Inh (WNK1)	%Inh (WNK2)	%Inh (WNK3)	%Inh (WNK4)	%Inh (YANK1)	%Inh (YANK2)	%Inh (VPS34; 1 µM)	%Inh (VRK2; 1 µM)	%Inh (WEE1; 1 µM)	%Inh (WNK1; 1 µM)	%Inh (WNK2; 1 µM)	%Inh (WNK3; 1 µM)	%Inh (WNK4; 1 µM)	%Inh (YANK1; 1 µM)	%Inh (YANK2; 1 µM)
c1ccc(-c2cc(-c3c[nH]nc3-c3ccccn3)ccn2)cc1 [GW576604]	18%	2%	2%	0%	0%	18%	0%	11%	12%	0%	–	–	–	–	–	–	–	–	–
COCCNC(=O)c1ccc(-c2cc(C(=O)NC3CC3)cc(F)c2C)cc1 [GW868318]	9%	37%	3%	5%	31%	0%	23%	21%	1%	25%	–	–	–	–	–	–	–	–	–
O=C1Cc2cc(Nc3nc(NCc4cccc(S(=O)(=O)C(F)(F)F)c4)ncc3C(F)(F)F)ccc2N1	0%	23%	0%	0%	0%	6%	0%	0%	0%	0%	–	–	–	–	–	–	–	–	–
CN1c2ccc(CNc3ccc(F)cc3)cc2-c2c(cnn2C)S1(=O)=O	0%	0%	2%	0%	0%	0%	1%	0%	0%	0%	–	–	–	–	–	–	–	–	–
Cc1cccc(-c2nc(Nc3ccc4ncsc4c3)c3ccccc3n2)n1 [GW867588]	0%	0%	8%	6%	0%	6%	31%	0%	0%	0%	–	–	–	–	–	–	–	–	–
Nc1nccc(-c2c(-c3ccc(F)cc3)ncn2C2CCN(CC(F)(F)F)CC2)n1 [SB-236560]	58%	31%	0%	0%	0%	17%	35%	0%	22%	0%	–	–	–	–	–	–	–	–	–
Cn1cc(-c2ccc3c(c2)CCN3C(=O)Cc2ccccc2Cl)c2c(N)ncnc21 [GSK2608885]	0%	0%	0%	0%	0%	17%	6%	25%	32%	84%	–	–	–	–	–	–	–	–	–
Cc1cccc(Cn2ccn3c(=O)cc(N4CCOCC4)nc23)c1 [GSK2297542]	94.6%	0%	22%	22%	9%	6%	12%	8%	20%	0%	–	–	–	–	–	–	–	–	–
CC(C)Oc1ccc2c(-c3ccnc(Nc4ccc(N5CCN(C)CC5)cc4)n3)cnn2n1 [GW696155]	96%	8%	30%	0%	12%	42%	52%	31%	0%	0%	–	–	–	–	–	–	–	–	–
O=C(Nc1n[nH]c2cc(-c3cccc(F)c3)ccc12)C1CC1 [SB-735464]	0%	23%	0%	4%	28%	0%	36%	22%	0%	0%	–	–	–	–	–	–	–	–	–
COc1cc2c(cc1OC[C@@H](O)CO)ncc1c3ccc(C#N)cc3[nH]c21	0%	9%	0%	0%	1%	0%	2%	0%	19%	0%	–	–	–	–	–	–	–	–	–
Cc1nnc(-c2ccc3occ(-c4ccc(C(C)O)cc4)c3c2)o1 (stereo not shown)	18%	0%	8%	7%	0%	0%	0%	0%	5%	2%	–	–	–	–	–	–	–	–	–
Nc1nc(-c2ccc3c(N)n[nH]c3c2)cc(N2CCCC2)n1 [GSK2227430]	0%	0%	35%	0%	0%	0%	8%	0%	0%	0%	–	–	–	–	–	–	–	–	–
NCC(NC(=O)c1cc(-c2cn[nH]c2)c(-c2ccnc3[nH]ccc23)s1)c1ccccc1.O=C(O)C(F)(F)F.O=C(O)C(F)(F)F (stereo not shown) [GSK1325775]	59%	0%	0%	0%	6%	9%	21%	24%	15%	0%	–	–	–	–	–	–	–	–	–
N#Cc1c(N2CCOCC2)sc(-c2ccn[nH]2)c1-c1ccc(Cl)cc1	86%	35%	0%	0%	0%	4%	14%	34%	0%	0%	–	–	–	–	–	–	–	–	–
[2H]C([2H])(c1cccc(C(F)(F)F)c1C)n1ccn2c(=O)nc(N3CCOCC3)cc12 [GSK2336394]	0%	0%	9%	10%	7%	0%	28%	36%	11%	0%	–	–	–	–	–	–	–	–	–
N#Cc1ccc(-c2cc(-c3c[nH]nc3-c3ccccn3)ccn2)cc1 [GW693028]	0%	13%	2%	0%	7%	15%	30%	30%	15%	7%	–	–	–	–	–	–	–	–	–

SMILES	%Inh (VPS34)	%Inh (VRK2)	%Inh (WEE1)	%Inh (WEE2)	%Inh (WNK1)	%Inh (WNK2)	%Inh (WNK3)	%Inh (WNK4)	%Inh (YANK1)	%Inh (YANK2)	%Inh (VPS34; 1 µM)	%Inh (VRK2; 1 µM)	%Inh (WEE1; 1 µM)	%Inh (WNK1; 1 µM)	%Inh (WNK2; 1 µM)	%Inh (WNK3; 1 µM)	%Inh (WNK4; 1 µM)	%Inh (YANK1; 1 µM)	%Inh (YANK2; 1 µM)
CN1c2ccc(NCc3ccc(F)cc3)cc2-c2c(cnn2C)S1(=O)=O	0%	0%	0%	0%	42%	5%	8%	0%	0%	3%	–	–	–	–	–	–	–	–	–
Cl.Oc1cccc(Nc2ccnc3cc(-c4ccncc4)ccc23)c1 [GW494601]	34%	6%	10%	7%	0%	13%	41%	46%	33%	12%	–	–	–	–	–	–	–	–	–
CCCCCc1nc2c(N)ncnc2n1CCCCC [SKF-97255]	0%	0%	0%	3%	7%	0%	0%	0%	0%	12%	–	–	–	–	–	–	–	–	–
COC(=O)Nc1nc2cc(Oc3ccc(NC(=O)Nc4cc(F)ccc4F)cc3)ccc2[nH]1.Cl [GW701424]	0%	30%	1%	9%	12%	0%	48%	58%	0%	0%	–	–	–	–	–	–	–	–	–
CSc1ccc(-c2cc3ncnc(SCC(=O)O)c3s2)cc1	31%	0%	0%	15%	0%	0%	0%	0%	0%	0%	–	–	–	–	–	–	–	–	–
c1ccc(-c2n[nH]cc2-c2ccnc3ccccc23)nc1 [GW271431]	20%	0%	9%	2%	7%	11%	15%	0%	19%	4%	–	–	–	–	–	–	–	–	–
CC(C)(CN)c1nc(-c2ccc(Cl)c(O)c2)c(-c2ccncc2)[nH]1.O=C(O)C(F)(F)F [SB-477794]	–	–	–	0%	–	–	–	–	–	–	0% and 48%	41% and 42%	8% and 7%	16% and 0%	1% and 9%	52% and 39%	47% and 49%	95.3% and 93.8%	93.6% and 94%
CCc1nc(-c2cccc(C)c2)c(-c2ccnc(NCc3ccccc3)c2)s1	3%	0%	0%	25%	0%	12%	0%	0%	0%	2%	–	–	–	–	–	–	–	–	–
Cc1cn2c(=O)cc(N3CCOCC3)nc2n1Cc1cccc(Cl)c1Cl [GSK2334006]	96.7%	0%	20%	16%	0%	19%	27%	0%	23%	0%	–	–	–	–	–	–	–	–	–
COc1cc2c(cc1OCCN1CCN(C)CC1)ncc1c3ccc(C#N)cc3[nH]c21	0%	0%	24%	3%	0%	0%	0%	0%	0%	0%	–	–	–	–	–	–	–	–	–
O=C(c1ccc(-c2cc(-c3c[nH]nc3-c3ccccn3)ccn2)cc1)N1CCOCC1 [GW812171]	9%	23%	0%	0%	2%	9%	4%	0%	0%	63%	–	–	–	–	–	–	–	–	–
CN(C1=C(c2ccccc2)C(=O)NC1=O)c1ccccc1 [SB-334860]	0%	8%	13%	0%	8%	28%	17%	1%	0%	15%	–	–	–	–	–	–	–	–	–
COc1ccc(Nc2ncc(C#N)c(Nc3ccccc3C(N)=O)n2)cc1N1CCN(C)CC1.Cl [GSK1558669]	43%	0%	99.8%	100%	66%	31%	4%	0%	93.5%	68%	–	–	–	–	–	–	–	–	–
O=C(NCCCN1CCOCC1)c1cccc(Nc2nccc(Nc3ccc(Oc4ccccc4)cc3)n2)c1 [GW663929]	0%	17%	31%	0%	11%	14%	33%	0%	0%	0%	–	–	–	–	–	–	–	–	–
Cc1c(Cn2c(C)nn3c(=O)cc(N4CCOC(C)C4)nc23)cccc1C(F)(F)F (stereo not shown) [GSK2344444]	48%	0%	10%	0%	4%	0%	2%	0%	0%	0%	–	–	–	–	–	–	–	–	–
COc1ccc(COc2cc(-n3cnc4ccccc43)sc2C(N)=O)cc1 [GSK1024304]	40%	0%	0%	2%	0%	0%	12%	13%	6%	0%	–	–	–	–	–	–	–	–	–
CC(=O)Nc1ccc(COc2ccc(Nc3ccnc4cc(-c5ccccn5)ccc34)cc2)cc1.Cl [GW440148]	0%	0%	18%	0%	10%	9%	21%	83%	6%	2%	–	–	–	–	–	–	–	–	–
